Among the data in the OligoGym collection are sensor-assay potency score (higher = more potent) values, retold here.
Further: reference of the scale not given here.

In this test the target is ATOX1. Description: pooled miR-30 sensor sort-seq; sequence = guide strand. To be noted: shRNA.
With TTCCTGTTTTCTTCAGGGTTGC, the sensor-assay potency score (higher = more potent) was -0.392.

In turn, TATTGAGGACCCGAGAGACAGC came in with a sensor-assay potency score (higher = more potent) of -1.44. To ATGTCATACTTAACTCCTCCAA belongs -0.956; to AAGCAGAGTGTCCATGCTGTGC, -1.19. The same measure for AGTCTTTCCTGTTTTCTTCAGG: -1.75; for TTCAATGCAGACCTTCTTGTTG: -0.466; for TTCAGCACAGCCTCCACAGGTC: -0.0676. To TTGTTGGGCAGGTCAATGTCAT belongs -0.613; to ATACTTAACTCCTCCAAGCTTA, -0.272; to TTTCTTCAGGGTTGCAAGCAGA, -1.16. On to TAACTCCTCCAAGCTTATTGAG, for which the sensor-assay potency score (higher = more potent) was -1.42. To TGTCATACTTAACTCCTCCAAG belongs -0.838; to AATGCAGACCTTCTTGTTGGGC, -0.556. To TCAATGTCATACTTAACTCCTC belongs -0.482. The sequence TTTTCTTCAGGGTTGCAAGCAG had a sensor-assay potency score (higher = more potent) of 0.404.

As to TAGGAAACAGTCTTTCCTGTTT, the sensor-assay potency score (higher = more potent) was -0.521. TTCAGGGTTGCAAGCAGAGTGT gave a sensor-assay potency score (higher = more potent) of -1.04. To TTTCCTGTTTTCTTCAGGGTTG belongs -0.588. To TACTTAACTCCTCCAAGCTTAT belongs -1.31. The same measure for TCAGATTCAATGCAGACCTTCT: -0.2; for TCAATGCAGACCTTCTTGTTGG: -0.56. As to AACTCCTCCAAGCTTATTGAGG, the sensor-assay potency score (higher = more potent) is -1.32. Regarding TTCTTCAGGGTTGCAAGCAGAG, the sensor-assay potency score (higher = more potent) is -0.987. To TCCAAGCTTATTGAGGACCCGA belongs -0.663.
